Rows were chosen to be rich in hits. Some 1.8% of all compounds tested hit in one or more screens of this group.
Sa ugtP lethal = growth inhibition of ugtP-null S. aureus, primary screen, RN4220 ugtP deletion, OD600; 16 h; growth inhibition, % (test concentration not listed); hit rate 0.54% among 330,000; AID 1259309, 2017; in the data active = growth inhibition above about 68%;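 note: plate controls were untreated wells for no effect and antibiotic for full effect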
PriA SSB inh = inhibitors of Klebsiella pneumoniae PriA binding to SSB C-terminal tail, primary screen, biochemical, AlphaScreen; AID 1272365, 2023; inhibition, % at 33 µM; PriA–SSB C-terminal tail interaction (Klebsiella pneumoniae); hit rate 0.6% among 430,000; AlphaScreen SSBct-PriA binding, biotinylated peptide; in the data active = inhibition mostly above about 37%, no sharp cut-off; inactive = mostly below about 20%;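 note: plate controls were negative control peptide for no effect and reference peptide for full effect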
PfHsp40 rescue = rescue of yeast from PfHsp40 toxicity, primary screen, S. cerevisiae, ATP luminescence. S. cerevisiae expressing PfHsp40, growth rescue. growth rescue, % at 12.5 µM. hit rate 0.68% among 340,000. AID 504582, 2011; in the data active = growth rescue above about 28%, passing the limit was not always enough;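 note: yeast W303a lacking pdr1 and pdr3 grown in galactose medium; growth measured after three days at 30 °C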
Mtb hypoxia rep = PubChem AID 1159583; fluorescence inhibition, % (no concentration beside the values); M. tuberculosis hypoxia-regulated fluorescent reporter, fluorescence; hit rate 0.1% among 300,000; in the data active = fluorescence inhibition mostly above about 23%, no sharp cut-off; inactive = mostly below about 17%
RN4220 kill = growth inhibition of S. aureus RN4220, primary screen, OD600. 16 h. hit rate 0.33% among 330,000. inhibition, % (test concentration not listed). AID 1259311, 2017; in the data active = inhibition above about 85%;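 note: plate controls were untreated cells for no effect and reference antibiotic for full effect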
VHR inh abs = VHR1 phosphatase inhibitors, primary screen, biochemical, absorbance, uHTS; inhibition, % at 13.3 µM; Dual specificity protein phosphatase 3 (Homo sapiens), P51452; recombinant VHR phosphatase, pNPP absorbance; hit rate 0.52% among 290,000; in the data active = inhibition above about 50%
Target sequence (P51452 whole entry, looked up): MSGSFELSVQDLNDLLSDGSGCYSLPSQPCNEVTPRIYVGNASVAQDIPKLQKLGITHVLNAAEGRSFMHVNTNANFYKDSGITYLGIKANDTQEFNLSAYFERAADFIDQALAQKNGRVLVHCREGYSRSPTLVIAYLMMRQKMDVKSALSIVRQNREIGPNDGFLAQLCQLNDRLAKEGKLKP
Starred values were filed as active, the others as inactive; x = no result shown.

SMILES | Sa ugtP lethal | PriA SSB inh | PfHsp40 rescue | Mtb hypoxia rep | RN4220 kill | VHR inh abs
Cc1n[nH]c(C)c1CCC(=O)NN=C/C=C/c1ccccc1 | 9 | -5 | x | -10 | 6 | x
NC(=NOC(=O)CCCN1C(=O)c2ccccc2C1=O)c1ccc(Cl)cc1 | x | -6 | x | x | x | x
COc1ccccc1C(=O)NC(CCSC)C(=O)NNC(=O)c1ccc(F)cc1 (configuration not stated) | 12 | -23 | 1 | 7 | 2 | 9
CSc1ccc(NC(=O)c2ccco2)cc1 | x | -24 | x | x | x | x
COc1ccc(CCC(=O)NCCNC(=O)c2ccc(NC(=O)C3CC3)cc2)cc1 | x | -3 | x | x | x | x
Cc1c(CC(=O)O)c(=O)oc2c(C)c3occ(-c4ccc(F)cc4)c3cc12 | 100* | -2 | 0 | -1 | 95* | -2
COC(=O)C1=C(C)N(CCCC(=O)O)C(=O)NC1c1cc2c(cc1[N+](=O)[O-])OCO2 (configuration not stated) | 6 | -11 | -1 | 8 | 7 | 9
N#C/C(=N\Nc1ccc([N+](=O)[O-])cc1)C(N)=S | x | x | -2 | x | x | -4
CN(CC(=O)Nc1ccc(OC(F)(F)F)cc1)C(=O)c1ccc(N2CCCC2=O)cc1 | 5 | -6 | -1 | 30* | 2 | x
Cc1cc(C)n2nc(C(=O)NCc3ccccc3)cc2n1 | 11 | -13 | -2 | 14 | 4 | 14
Nn1c(SCc2cccc(Cl)c2)nnc1-c1ccncc1 | 2 | -11 | 7 | 17 | 4 | 5
CC1CCC(C(C)C)C(OC(=O)COC(=O)c2ccccc2N)C1 (configuration not stated) | 94* | -16 | 1 | 7 | -1 | 14
Cc1ccccc1NS(=O)(=O)c1ccc2c(c1)NC(=O)CCS2 | 77 | 1 | 0 | 20 | 89* | 12
COc1cnc(-c2ccccn2)nc1Oc1ccc(F)cc1F | 4 | 53* | 1 | -3 | 6 | 6
CC(C)(C)c1ccc(OCC(=O)NNC(=S)NC(=O)c2ccco2)c(Br)c1 | 98* | 9 | -1 | -3 | 99* | 4
Cc1cc(C(=O)N2CCN(c3nc(-c4ccsc4)cs3)CC2)c(C)o1 | x | 12 | x | x | x | x
CCc1nn(C(C)C(=O)N2CCN(c3ccc(OC)cc3)CC2)c(=O)c2cc3occc3n12 (configuration not stated) | 11 | 1 | 112* | 3 | 3 | 1
COc1ccc2oc(C(=O)Nc3nc(-c4ccccn4)cs3)c(C)c2c1 | -12 | 42* | -1 | 7 | 9 | x
Cc1cccc(-c2nnc(NC(=O)c3ccc(Cl)cc3)o2)c1 | 95* | 0 | 0 | 2 | 99* | -1
COc1ccc(-c2cc3c(=O)n(CC(=O)NCc4cccnc4)ncn3n2)cc1 | -6 | -1 | 0 | 8 | -4 | 21
CN(C)CCCN1C(=O)c2cccc3c(Br)ccc(c23)C1=O | 11 | -3 | 2 | 67* | 0 | -17
O=C(Nc1nnc(-c2ccc3c(c2)OCCO3)o1)c1ccc(Cc2ccccc2)cc1 | 100* | -15 | 0 | 8 | 99* | 29
CC(C)CC1CN=C(N)N1CC1CCCN1CC(C)N1CC(Cc2ccccc2)N(CCc2ccc(Cl)c(Cl)c2)C1=N (configuration not stated) | 101* | x | x | 91* | 101* | x
CC(=O)NC(c1cccs1)c1cc([N+](=O)[O-])c2cccnc2c1O (configuration not stated) | 39 | 92 | 243* | 16 | 53 | -2
O=C(NC(=S)Nc1nc2c(s1)CSc1ccccc1-2)c1ccccc1 | 84* | -4 | -1 | 7 | 20 | 18
SMILES | Sa ugtP lethal | PriA SSB inh | PfHsp40 rescue | Mtb hypoxia rep | RN4220 kill | VHR inh abs
COc1ccccc1CNS(=O)(=O)c1cccc2cnccc12 | x | -2 | x | x | x | x
CCOc1ccc2c(c1)C(C)=CC(C)(C)N2C(=O)Nc1ccccc1 | 9 | 44* | 0 | 10 | 6 | 12
CCOc1ccc(C(=O)N2CCNC(=O)C2(C)C)cc1 | x | -9 | x | x | x | x
Cc1cccc(C(=O)NC2CCCc3ccccc32)c1 (configuration not stated) | 12 | x | x | 10 | 8 | 11
Cc1ccc(C(O)CNC(=O)Cc2ccc(F)cc2)o1 (configuration not stated) | x | -8 | x | x | x | x
Cc1ccc(-n2nc(C)c3c(C)c(CCC(=O)NCc4ccco4)c(C)nc32)cc1 | 11 | 96* | -1 | 8 | -3 | 42
NS(=O)(=O)c1ccc(CCNC(=O)C(=O)NCC2OCCN2C(=O)c2ccc3c(c2)OCO3)cc1 (configuration not stated) | -2 | -2 | -1 | 5 | 0 | 26
COc1cc(-c2cc(C(=O)NCC3CCCN3c3ccccc3)[nH]n2)cc(OC)c1OC (configuration not stated) | x | 59* | x | x | x | x
Cn1cc(C(=O)N2CCN(CCn3ccnc3-c3ccccc3)CC2)nn1 | x | -3 | x | x | x | x
COc1ccccc1OCCNC(=O)c1ccc(C(C)(C)C)cc1 | -3 | -11 | 1 | 7 | 4 | x
CCc1cc(C(Cc2csc(C)n2)=NO)c(O)cc1O | 2 | 5 | x | -1 | 17 | x
CCC1CCCCN1CCCNC(=O)C1CCCN(S(=O)(=O)N2CC(C)CC(C)C2)C1 (configuration not stated) | 6 | 3 | 0 | 10 | 0 | 54*
O=C(NN=Cc1ccc(OC(=O)c2ccc3c(c2)OCO3)cc1)c1cncc(Br)c1 | -8 | -7 | x | 4 | 9 | x
Cc1cc(S(=O)(=O)NC2CC(C)(C)NC(C)(C)C2)c(Cl)cc1Cl | 7 | -3 | -1 | 3 | -3 | 60*
Cc1ccc(S(=O)(=O)N2[C@@H](c3ccc(C(C)(C)C)cc3)C(C(=O)O)=CC[C@H]2c2ccc(Cl)cc2)cc1 | 80 | -8 | 0 | -4 | 99* | x
CCOC(=O)c1ccc(N2N=C(C)/C(=C/C=C/c3ccco3)C2=O)cc1 | -18 | -17 | 0 | 2 | 1 | 4
O=C(NCCc1ccccc1)C(=O)NCC(=O)N1CCOC(c2ccccc2)C1 (configuration not stated) | x | -9 | x | x | x | x
Cc1ccc(Nc2nc(-c3ccccn3)cs2)cc1 | x | 109* | x | x | x | x
Cn1c(=O)c(C(=O)NCc2ccc(Cl)cc2)c(O)c2ccccc21 | 4 | -21 | -1 | 14 | 1 | 30
CC1CC(C)CN(S(=O)(=O)N2CCCC(C(=O)NCCCN3CCCCC3C)C2)C1 (configuration not stated) | 6 | -12 | 0 | 5 | 0 | 2
Cc1ccc(NC(=O)c2cc3nc(C)cc(C)n3n2)cc1 | 14 | -11 | 47* | 17 | 21 | 4
CCOc1ccc2nc(N3C(=O)/C(=C/c4ccccc4)NC3=S)sc2c1 | 94* | 3 | 0 | 4 | 8 | 36
c1ccc(CNc2nc(-c3ccccc3)nc3ccccc23)cc1 | -8 | -40 | 0 | 0 | -17 | 8
CCCCCCCC#Cc1ccccc1C=NS(=O)c1ccc(C)cc1 (configuration not stated) | 99* | -45 | x | 5 | -2 | x
Cc1ccc(/C=C/S(=O)(=O)N2CCCC(Cc3nc(C4CC4)no3)C2)cc1 (configuration not stated) | x | -7 | x | x | x | x
O=C(Cc1noc2ccccc12)NCCCn1ncccc1=O | x | -2 | x | x | x | x
Cc1cnnn1-c1ccc(C(=O)CCl)cc1 | 98* | 6 | 0 | -83 | 98* | 35
O=C(O)c1cc(I)ccn1 | x | 67* | x | x | x | x
COc1cccc(Nc2nc3c(S(=O)(=O)c4ccc(C)c(C)c4)nnn3c3ccc(Cl)cc23)c1 | x | -16 | x | x | x | x

Screening results as filed in PubChem BioAssay.
